Here are results for 7 compounds from PubChem BioAssay (EPA / NIEHS).

Assay [1] concerns the target human Adrenergic, Alpha 2A Receptor (Adra2A), ADRA2A (gene 150) (UniProt P08913). Nature of the assay: NVS_GPCR_hAdra2A: NovaScreen (NVS) G Protein-Coupled Receptor Assay for human Adrenergic, Alpha 2A Receptor (Adra2A) (AID 2283257). In short, it runs like this:
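Displacement of a specific radioligand from HT29 membrane protein was counted by filter scintillation after 1 h. Compounds were screened in duplicate at 25 uM, and actives were retested in concentration series. Fitting was positive-direction against DMSO.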

Assay [2] deals with human Adrenergic, Beta 1 Receptor (Adrb1), ADRB1 (gene 153) (UniProt P08588). Nature of the assay: NVS_GPCR_hAdrb1: NovaScreen (NVS) G Protein-Coupled Receptor Assay for human Adrenergic, Beta 1 Receptor (Adrb1) (AID 2283258). In a few lines:
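Membranes/protein extracted from human neuroepithelioma cells, radioligand competition binding read by filtration and scintillation 2 h post-dose. Single 25 uM duplicate screen, then concentration-response follow-up; DMSO as negative control.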

The target of assay [3] is human Adrenergic, Alpha 2c Receptor (Adra2C), ADRA2C (gene 152) (UniProt P18825). Nature of the assay: NVS_GPCR_hAdra2C: NovaScreen (NVS) G Protein-Coupled Receptor Assay for human Adrenergic, Alpha 2c Receptor (Adra2C) (AID 2283259). In a few lines: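 Screened first in duplicate at 25 uM, with actives then run as concentration series. Membranes from Sf9 cells were exposed for 1 h, and displacement of radioligand was counted after filtration, using DMSO as baseline.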
human Adrenergic, Alpha 2c Receptor (Adra2C), ADRA2C (gene 152), sequence (P18825 whole entry, looked up): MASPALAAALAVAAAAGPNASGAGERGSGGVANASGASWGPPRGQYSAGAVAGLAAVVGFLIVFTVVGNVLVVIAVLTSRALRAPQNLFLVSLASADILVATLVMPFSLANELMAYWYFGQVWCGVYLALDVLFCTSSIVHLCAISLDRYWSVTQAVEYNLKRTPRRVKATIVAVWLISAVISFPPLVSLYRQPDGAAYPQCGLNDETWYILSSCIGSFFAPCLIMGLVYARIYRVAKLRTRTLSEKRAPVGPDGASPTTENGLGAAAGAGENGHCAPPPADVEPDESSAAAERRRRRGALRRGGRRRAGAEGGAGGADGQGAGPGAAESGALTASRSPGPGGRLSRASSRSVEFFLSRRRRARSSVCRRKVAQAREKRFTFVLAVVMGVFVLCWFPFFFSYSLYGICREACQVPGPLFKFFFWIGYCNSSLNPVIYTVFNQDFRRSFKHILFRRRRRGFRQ

For assay [4], the target named is Beta-2 adrenergic receptor (Homo sapiens) (UniProt P07550). Nature of the assay: NVS_GPCR_hAdrb2: NovaScreen (NVS) G Protein-Coupled Receptor Assay for human Adrenergic, Beta 2 Receptor (Adrb2) (AID 2283261). In short, it runs like this:
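Compounds screened in duplicate at 25 uM, then actives in concentration series. Human beta-2 receptor from CHO material, cell-free; radioligand displacement after 1 h measured by filtration and scintillation against DMSO baseline.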

Assay [5] has as its target human Adrenergic, Beta 3 Receptor (Adrb3), ADRB3 (gene 155) (UniProt P13945). Kind of assay: NVS_GPCR_hAdrb3: NovaScreen (NVS) G Protein-Coupled Receptor Assay for human Adrenergic, Beta 3 Receptor (Adrb3) (AID 2283262). In a few lines:
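A cell-free filter binding assay read by scintillation counting, with displacement of a specific radioligand measured after 1 hour. The receptor source was SK-N-MC extracts (cells pretreated with isoproterenol and 8-bromo-cAMP). Compounds were first tested at 25 uM in duplicate and then in concentration series.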

The target in assay [6] is Type-1 angiotensin II receptor (Homo sapiens) (UniProt P30556). Kind of assay: NVS_GPCR_hAT1: NovaScreen (NVS) G Protein-Coupled Receptor Assay for human Angiotensin II receptor type 1 (AT1) (AID 2283263). In short, it runs like this:
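Hits from a 25 uM duplicate screen (threshold e.g. 30% inhibition) were run in concentration-response with 50 uM top concentration. Displacement of specific radioligand from KAN-TS membrane preparations measured after 3 h by filter scintillation, DMSO as baseline.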

In assay [7] the target is human Dopamine Receptor D4.4 (DRD4.4), DRD4 (gene 1815) (UniProt P21917). Nature of the assay: NVS_GPCR_hDRD4.4: NovaScreen (NVS) G Protein-Coupled Receptor Assay for human Dopamine Receptor D4.4 (DRD4.4) (AID 2283264). In short, it runs like this:
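Filter-binding assay with a tritiated or iodinated ligand, cell-free receptor prepared from CHO, 1 hour. Loss of bound radioactivity versus DMSO; single 25 uM duplicate screen, then concentration-response for actives.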

The target of assay [8] is human Dopamine Receptor D2 (DRD2), DRD2 (gene 1813) (UniProt P14416). Nature of the assay: NVS_GPCR_hDRD2s: NovaScreen (NVS) G Protein-Coupled Receptor Assay for human Dopamine Receptor D2 (DRD2) (AID 2283266). In a few lines: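 Test compound (25 uM, duplicate in the primary screen; concentration series at follow-up) competed with radioligand for human DRD2 in CHO-derived membrane protein. Filter-based scintillation counting was done 1.5 hours after dosing, with loss of signal analysed against DMSO.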
human Dopamine Receptor D2 (DRD2), DRD2 (gene 1813), sequence (P14416 whole entry, looked up): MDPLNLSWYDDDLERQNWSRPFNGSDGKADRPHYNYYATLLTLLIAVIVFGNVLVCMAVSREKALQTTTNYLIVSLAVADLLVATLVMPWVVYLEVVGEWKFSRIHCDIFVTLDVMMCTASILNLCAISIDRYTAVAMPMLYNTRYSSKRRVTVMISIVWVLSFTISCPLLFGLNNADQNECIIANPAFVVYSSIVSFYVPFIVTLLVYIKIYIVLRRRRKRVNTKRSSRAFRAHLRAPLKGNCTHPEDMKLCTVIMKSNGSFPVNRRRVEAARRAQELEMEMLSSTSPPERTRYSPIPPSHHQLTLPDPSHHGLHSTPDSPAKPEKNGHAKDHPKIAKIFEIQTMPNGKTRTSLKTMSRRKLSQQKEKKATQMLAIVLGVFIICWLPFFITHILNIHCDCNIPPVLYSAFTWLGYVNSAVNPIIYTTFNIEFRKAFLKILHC

In assay [9] the target is human Histamine 1 Receptor (H1), HRH1 (gene 3269) (UniProt P35367). Kind of assay: NVS_GPCR_hH1: NovaScreen (NVS) G Protein-Coupled Receptor Assay for human Histamine 1 Receptor (H1) (AID 2283268). In short, it runs like this: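 Filter-based scintillation detection of radioligand binding to human H1, 1 h incubation; chemicals screened in duplicate at 25 uM, then concentration-response; signal loss relative to DMSO taken as activity.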
human Histamine 1 Receptor (H1), HRH1 (gene 3269), sequence (P35367 whole entry, looked up): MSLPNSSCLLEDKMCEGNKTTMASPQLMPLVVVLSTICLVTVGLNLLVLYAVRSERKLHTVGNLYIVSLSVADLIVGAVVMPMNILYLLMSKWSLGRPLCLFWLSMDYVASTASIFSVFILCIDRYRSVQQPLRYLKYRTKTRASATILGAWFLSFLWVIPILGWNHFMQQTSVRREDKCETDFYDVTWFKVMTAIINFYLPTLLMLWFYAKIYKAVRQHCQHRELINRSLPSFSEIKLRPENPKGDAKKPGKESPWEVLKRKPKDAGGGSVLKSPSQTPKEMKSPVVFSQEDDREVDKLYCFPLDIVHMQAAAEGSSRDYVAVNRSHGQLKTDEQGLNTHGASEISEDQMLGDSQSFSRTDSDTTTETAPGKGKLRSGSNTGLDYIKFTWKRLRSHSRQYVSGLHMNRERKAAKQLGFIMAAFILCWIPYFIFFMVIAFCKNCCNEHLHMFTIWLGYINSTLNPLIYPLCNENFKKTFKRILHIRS

Assay [10] deals with D(1A) dopamine receptor (Homo sapiens) (UniProt P21728). Kind of assay: NVS_GPCR_hDRD1: NovaScreen (NVS) G Protein-Coupled Receptor Assay for human Dopamine Receptor D1 (DRD1) (AID 2283269). In short, it runs like this:
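Radioligand displacement binding on membranes/protein extracted from HEK293 expressing human D1, cell-free; read 1 h after dosing by filter-based scintillation counting. Primary screen in duplicate at 25 uM, actives followed up in concentration series; signal loss versus DMSO baseline.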

Assay [11] concerns the target Muscarinic acetylcholine receptor M1 (Homo sapiens) (UniProt P11229). Nature of the assay: NVS_GPCR_hM1: NovaScreen (NVS) G Protein-Coupled Receptor Assay for human Muscarinic, M1 Receptor (AID 2283270). In short, it runs like this:
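Actives from a duplicate 25 uM single-point screen were retested in concentration series. Binding measured as displacement of a radioligand from CHO-derived receptor preparation, 1 h incubation, filtration and scintillation counting, analysed as signal loss against DMSO.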

Assay [12] deals with Muscarinic acetylcholine receptor M3 (Homo sapiens) (UniProt P20309). Nature of the assay: NVS_GPCR_hM3: NovaScreen (NVS) G Protein-Coupled Receptor Assay for human Muscarinic, M3 Receptor (AID 2283272). In short, it runs like this:
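Radioligand displacement binding on human M3 receptor in CHO-derived membranes, 1 h incubation, filter-based scintillation counting. Primary screen in duplicate at 25 uM; actives followed up in concentration series; loss of signal versus DMSO.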

Assay [13] concerns the target human Muscarinic, M4 Receptor, CHRM4 (gene 1132) (UniProt P08173). Kind of assay: NVS_GPCR_hM4: NovaScreen (NVS) G Protein-Coupled Receptor Assay for human Muscarinic, M4 Receptor (AID 2283274). In a few lines: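 Filter-based scintillation counting of radioligand bound to CHO-expressed human M4 preparations after 1 h; loss of signal fitted versus DMSO. Initial duplicate testing at 25 uM, concentration-response follow-up for actives.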

Assay [14] addresses Muscarinic acetylcholine receptor M5 (Homo sapiens) (UniProt P08912). Kind of assay: NVS_GPCR_hM5: NovaScreen (NVS) G Protein-Coupled Receptor Assay for human Muscarinic, M5 Receptor (AID 2283275). In short, it runs like this: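 Chemicals passing a primary duplicate screen at 25 uM were run as singleton concentration series, maximum 50 uM. Displacement of a specific radioligand from CHO-extracted receptor was read by filter scintillation after 1 h, relative to DMSO.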

Assay [15] addresses Neuropeptide Y receptor type 2 (Homo sapiens) (UniProt P49146). Kind of assay: NVS_GPCR_hNPY2: NovaScreen (NVS) G Protein-Coupled Receptor Assay for human Neuropeptide Receptor Y2 (NPY2) (AID 2283277). In a few lines: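 Chemicals were first tested in duplicate at 25 uM, then actives in singleton concentration series to 50 uM. Tracer binding to SK-N-MC-derived protein measured cell-free after 1 h via filter scintillation; signal loss relative to DMSO.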

In assay [16] the target is human Neurokinin, NK2 Receptor, TACR2 (gene 6865) (UniProt P21452). Nature of the assay: NVS_GPCR_hNK2: NovaScreen (NVS) G Protein-Coupled Receptor Assay for human Neurokinin, NK2 Receptor (AID 2283278).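 Note: actives reduce bound radioligand signal relative to DMSO baseline.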 In a few lines:
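Radioligand binding on membranes from CHO cells expressing receptor, filter-based scintillation read 4 h after dosing. Initial duplicate screen at 25 uM, actives in concentration series; loss of signal versus DMSO.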

In assay [17] the target is human Leukotriene B4 Receptor 1 (LTB4-BLT1), LTB4R (gene 1241) (UniProt Q15722). Nature of the assay: NVS_GPCR_hLTB4_BLT1: NovaScreen (NVS) G Protein-Coupled Receptor Assay for human Leukotriene B4 Receptor 1 (LTB4-BLT1) (AID 2283271). In short, it runs like this: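 Cell-free human neutrophil receptor preparation, 1 h exposure, radioligand binding read by filter scintillation counting. Single 25 uM duplicate screen, then concentration series topping at 50 uM; binding loss scored against DMSO baseline.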

For assay [18], the target named is human Endothelin Receptor Type B (ETB), EDNRB (gene 1910) (UniProt P24530). Kind of assay: NVS_GPCR_hETB: NovaScreen (NVS) G Protein-Coupled Receptor Assay for human Endothelin Receptor Type B (ETB) (AID 2283267). In short, it runs like this: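 Filter-based scintillation readout of radioligand displacement, 4 h, using membranes from human astrocytoma cells. Actives from a 25 uM duplicate screen were retested in concentration-response (top 50 uM) relative to DMSO baseline.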

The target of assay [19] is human Neuropeptide Receptor Y1 (NPY1), NPY1R (gene 4886) (UniProt P25929). Kind of assay: NVS_GPCR_hNPY1: NovaScreen (NVS) G Protein-Coupled Receptor Assay for human Neuropeptide Receptor Y1 (NPY1) (AID 2283276). In a few lines:
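Displacement of specific radioligand from NPY1 receptor of SK-N-MC origin, read by filtration and scintillation after 1 h. Compounds first tested at 25 uM in duplicate, then actives in concentration series; signal loss relative to DMSO.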

Several values for one entry are separate records, joined by “and”; a condition that tells them apart may be missing. Equal entries are not always repeated. Results filed as inconclusive are left out. Activity calls are given as the source filed them. Rule for the calls: active = hit-call score of the fitted dose curve at least 0.9, where 1 is the maximum; inconclusive = response in the unintended direction; inactive = score below 0.9.

human Neurokinin, NK2 Receptor, TACR2 (gene 6865), sequence (P21452 whole entry, looked up): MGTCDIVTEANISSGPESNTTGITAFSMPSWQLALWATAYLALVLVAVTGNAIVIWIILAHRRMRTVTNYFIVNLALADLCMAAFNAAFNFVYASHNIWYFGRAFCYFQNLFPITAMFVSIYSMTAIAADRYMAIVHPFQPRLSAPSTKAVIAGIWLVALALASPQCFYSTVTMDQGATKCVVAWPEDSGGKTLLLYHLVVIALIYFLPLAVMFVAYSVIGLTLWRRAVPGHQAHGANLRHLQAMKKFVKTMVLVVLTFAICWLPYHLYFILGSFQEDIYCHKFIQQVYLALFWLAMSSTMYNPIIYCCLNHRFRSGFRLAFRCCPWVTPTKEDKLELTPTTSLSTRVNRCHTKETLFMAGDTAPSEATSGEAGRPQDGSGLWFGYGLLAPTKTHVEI
D(1A) dopamine receptor (Homo sapiens), sequence (P21728 whole entry, looked up): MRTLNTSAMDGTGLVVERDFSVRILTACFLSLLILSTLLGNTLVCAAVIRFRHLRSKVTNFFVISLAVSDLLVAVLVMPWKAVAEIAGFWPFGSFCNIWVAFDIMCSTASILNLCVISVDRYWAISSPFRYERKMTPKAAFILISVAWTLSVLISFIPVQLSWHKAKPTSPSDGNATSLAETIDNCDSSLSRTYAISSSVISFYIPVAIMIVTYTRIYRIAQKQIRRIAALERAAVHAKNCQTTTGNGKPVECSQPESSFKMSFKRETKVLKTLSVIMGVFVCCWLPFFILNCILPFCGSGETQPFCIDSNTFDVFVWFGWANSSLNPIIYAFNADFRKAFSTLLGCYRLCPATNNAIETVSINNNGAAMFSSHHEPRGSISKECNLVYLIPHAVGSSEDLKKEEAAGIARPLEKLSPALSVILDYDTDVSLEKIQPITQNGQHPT
Muscarinic acetylcholine receptor M5 (Homo sapiens), sequence (P08912 whole entry, looked up): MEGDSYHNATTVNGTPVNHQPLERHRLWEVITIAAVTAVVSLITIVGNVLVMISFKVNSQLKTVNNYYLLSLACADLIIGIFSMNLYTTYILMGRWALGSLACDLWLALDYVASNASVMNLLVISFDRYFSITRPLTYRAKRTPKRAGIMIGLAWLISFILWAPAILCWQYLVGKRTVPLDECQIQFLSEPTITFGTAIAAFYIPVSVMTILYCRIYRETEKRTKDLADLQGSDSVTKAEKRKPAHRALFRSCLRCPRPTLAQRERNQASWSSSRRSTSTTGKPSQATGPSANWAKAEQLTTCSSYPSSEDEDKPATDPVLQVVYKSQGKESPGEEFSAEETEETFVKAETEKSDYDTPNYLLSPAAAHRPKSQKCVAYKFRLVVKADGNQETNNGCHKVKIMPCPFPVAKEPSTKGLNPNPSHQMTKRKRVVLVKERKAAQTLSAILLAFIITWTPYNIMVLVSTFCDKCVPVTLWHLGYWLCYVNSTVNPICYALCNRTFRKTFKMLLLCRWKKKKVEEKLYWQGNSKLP
human Adrenergic, Alpha 2A Receptor (Adra2A), ADRA2A (gene 150), sequence (P08913 whole entry, looked up): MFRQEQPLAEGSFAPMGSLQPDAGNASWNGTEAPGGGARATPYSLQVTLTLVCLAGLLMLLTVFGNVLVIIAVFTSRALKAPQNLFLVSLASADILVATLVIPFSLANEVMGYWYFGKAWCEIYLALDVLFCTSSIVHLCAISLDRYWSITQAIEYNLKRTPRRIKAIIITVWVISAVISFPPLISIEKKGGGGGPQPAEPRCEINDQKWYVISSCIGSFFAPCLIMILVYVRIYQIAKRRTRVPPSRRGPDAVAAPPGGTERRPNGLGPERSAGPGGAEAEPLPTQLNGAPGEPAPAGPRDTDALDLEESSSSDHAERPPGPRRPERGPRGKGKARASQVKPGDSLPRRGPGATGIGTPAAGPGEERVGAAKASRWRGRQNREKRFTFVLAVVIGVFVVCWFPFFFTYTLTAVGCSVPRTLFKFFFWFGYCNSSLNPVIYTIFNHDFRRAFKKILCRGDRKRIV
Muscarinic acetylcholine receptor M3 (Homo sapiens), sequence (P20309 whole entry, looked up): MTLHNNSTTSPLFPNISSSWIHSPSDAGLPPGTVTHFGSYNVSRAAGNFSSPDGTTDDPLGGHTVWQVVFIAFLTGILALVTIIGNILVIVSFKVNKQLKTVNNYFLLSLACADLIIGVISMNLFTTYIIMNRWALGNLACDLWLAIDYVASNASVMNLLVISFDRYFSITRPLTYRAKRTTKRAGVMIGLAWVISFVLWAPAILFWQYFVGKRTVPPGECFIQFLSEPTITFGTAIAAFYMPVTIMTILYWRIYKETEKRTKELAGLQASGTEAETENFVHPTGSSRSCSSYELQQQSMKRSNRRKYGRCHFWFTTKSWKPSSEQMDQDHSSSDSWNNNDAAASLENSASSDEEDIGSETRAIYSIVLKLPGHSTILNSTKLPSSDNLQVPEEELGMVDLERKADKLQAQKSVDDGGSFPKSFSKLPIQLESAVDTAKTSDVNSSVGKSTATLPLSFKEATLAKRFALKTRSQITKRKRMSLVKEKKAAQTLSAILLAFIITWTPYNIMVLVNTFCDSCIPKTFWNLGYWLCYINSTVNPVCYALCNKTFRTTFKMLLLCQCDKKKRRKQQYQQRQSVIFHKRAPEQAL
human Muscarinic, M4 Receptor, CHRM4 (gene 1132), sequence (P08173 whole entry, looked up): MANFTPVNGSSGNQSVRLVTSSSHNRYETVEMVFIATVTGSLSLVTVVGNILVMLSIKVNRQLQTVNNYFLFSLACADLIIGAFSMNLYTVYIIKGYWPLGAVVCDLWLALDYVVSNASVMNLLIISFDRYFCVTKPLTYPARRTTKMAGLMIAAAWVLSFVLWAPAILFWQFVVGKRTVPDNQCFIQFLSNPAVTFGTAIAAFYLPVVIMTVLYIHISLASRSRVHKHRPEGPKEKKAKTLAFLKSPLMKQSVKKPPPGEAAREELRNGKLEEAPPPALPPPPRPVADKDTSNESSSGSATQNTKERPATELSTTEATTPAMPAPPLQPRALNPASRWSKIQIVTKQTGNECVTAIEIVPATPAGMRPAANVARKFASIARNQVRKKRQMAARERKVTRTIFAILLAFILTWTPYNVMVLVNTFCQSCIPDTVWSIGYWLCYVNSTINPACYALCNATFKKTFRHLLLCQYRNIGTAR
Type-1 angiotensin II receptor (Homo sapiens), sequence (P30556 whole entry, looked up): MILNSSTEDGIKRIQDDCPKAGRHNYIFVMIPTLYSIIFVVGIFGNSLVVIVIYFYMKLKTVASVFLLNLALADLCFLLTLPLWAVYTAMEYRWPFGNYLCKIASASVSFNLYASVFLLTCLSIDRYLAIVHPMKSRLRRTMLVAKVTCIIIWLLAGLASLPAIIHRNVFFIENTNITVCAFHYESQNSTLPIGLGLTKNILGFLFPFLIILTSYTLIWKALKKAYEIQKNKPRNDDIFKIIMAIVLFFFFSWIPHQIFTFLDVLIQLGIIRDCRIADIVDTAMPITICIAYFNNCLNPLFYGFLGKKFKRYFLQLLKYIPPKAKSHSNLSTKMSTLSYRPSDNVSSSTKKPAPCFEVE

One may read the AC50 as the midpoint of the concentration-response curve, whichever way the signal moves. In the case of `CN(C)C(=O)C1(N2CCCCC2)CCN(CC[C@@]2(c3ccc(Cl)c(Cl)c3)CN(C(=O)c3ccccc3)CCO2)CC1`, the AC50 in assay [1] is 35.6 µM (active); in assay [2], 20.7 µM (active); in assay [3], 12.1 µM (active); in assay [4], 25.9 µM (active); in [5], 23.6 µM (active); in assay [6], 15.7 µM (active). The AC50 is 12.2 µM (active) in assay [7]; 1.59 µM (active) in assay [8]; 20.3 µM (active) in [9]; 23.6 µM (active) in [10]; 11.7 µM (active) in assay [11]; 9.78 µM (active) in [12]. In addition, the AC50 is 6.99 µM (active) in assay [13], 6.44 µM (active) in assay [14] and 8.65 µM (active) in assay [15]. Besides, the result in [16] was inactive.

With `CCN(Cc1cccnc1)C(=O)c1cccc(Cl)c1[C@]1(C)C(=O)N(Cc2ccc(OC)cc2OC)c2ccc(Cl)cc21`, the call in assay [1] was inactive. For the same compound, the AC50 was 2.22 µM (active) in assay [3]; 3.69 µM (active) in assay [6]; 1.91 µM (active) in assay [8]; 2.53 µM (active) in [10]; 1.49 µM (active) in assay [17]; 4.06 µM (active) in [14].

With `O=C1c2ccccc2C(=O)N1CCc1noc(-c2ccc(CN3CCCCCC3)s2)n1`, the AC50 in assay [1] is 0.861 µM (active); in assay [3], 1.08 µM (active); in assay [6] it was 14.8 µM (active); in [8] it was 10.1 µM (active); in assay [9], 7.44 µM (active); in assay [11], 7.52 µM (active). In addition, the AC50 in [12] is 3.96 µM (active); in assay [13], 7.92 µM (active); in assay [14], 7.99 µM (active); in [16], 12.3 µM (active). Further, the result in assay [18] and in [17] was inactive.

For `O=c1[nH]sc2ccccc12`, the AC50 in assay [6] is 25 µM (active); in [10], 6.83 µM (active); in assay [19] it was 4.62 µM (active); in assay [16], 0.38 µM (active).

Consider `O=C(O)Cn1c(=O)n(Cc2ccc(Br)cc2F)c(=O)c2ccc(Cl)cc21`, for which the compound was classed as inactive in assay [15].

Consider `CC/C(=C(/CC)c1ccc(O)cc1)c1ccc(O)cc1`, for which the AC50 in assay [2] is 43.5 µM (active); in assay [3], 19.2 µM (active) and 25 µM (active) and 5.86 µM (active); in assay [4], 40.3 µM (active); in [5] it was 13.9 µM (active); in [8] it was 25 µM (active). Further, in assay [7], the compound was classed as inactive.

Consider `c1ccc(C[n+]2cccc3ccccc32)cc1`, for which the AC50 in assay [9] is 13 µM (active); in assay [12], 25 µM (active); in assay [13], 16.8 µM (active); in assay [14], 11.8 µM (active).
